15-hLO inh: 15-hLO (ALOX15) enzyme inhibition; purified 15hLO-1, xylenol orange hydroperoxide absorbance; AID 887; hit rate 1.4% among 74,000; Potency, µM (highest dose often 57.1 µM), inactives show top-dose activity change, negative = inhibition, usual class: inhibitors; further: nearly all actives have a fitted effect of over 55% in size
Target sequence (P16050 whole entry, looked up): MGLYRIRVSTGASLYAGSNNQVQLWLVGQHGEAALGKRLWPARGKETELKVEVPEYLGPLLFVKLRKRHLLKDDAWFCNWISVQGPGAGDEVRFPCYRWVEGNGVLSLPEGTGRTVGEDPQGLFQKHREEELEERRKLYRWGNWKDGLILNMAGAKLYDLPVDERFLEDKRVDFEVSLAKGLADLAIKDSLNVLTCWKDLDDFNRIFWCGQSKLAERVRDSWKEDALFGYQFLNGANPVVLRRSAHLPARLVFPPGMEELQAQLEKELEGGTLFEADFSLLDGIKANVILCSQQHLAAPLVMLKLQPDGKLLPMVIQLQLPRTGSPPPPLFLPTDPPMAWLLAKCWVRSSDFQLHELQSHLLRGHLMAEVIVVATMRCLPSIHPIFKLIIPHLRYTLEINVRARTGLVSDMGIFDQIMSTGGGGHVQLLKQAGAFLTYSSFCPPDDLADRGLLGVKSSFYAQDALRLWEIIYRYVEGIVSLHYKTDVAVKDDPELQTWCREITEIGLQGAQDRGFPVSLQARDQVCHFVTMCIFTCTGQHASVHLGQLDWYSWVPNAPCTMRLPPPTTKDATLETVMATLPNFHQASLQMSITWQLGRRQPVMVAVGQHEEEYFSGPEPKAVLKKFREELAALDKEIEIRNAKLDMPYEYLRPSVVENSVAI
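Purified human 15hLO-1 (40 nM final) in 25 mM Hepes pH 7.5, 0.01% Triton X-100 was preincubated with compound 15 min at room temperature, then reacted 6 min with 50 uM arachidonic acid; hydroperoxide detected by Fe-XO, 573/405 nm absorbance ratio.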
Bst PK mod: modulators of Bacillus stearothermophilus pyruvate kinase | purified pyruvate kinase, luminescence ATP production; ribose 5-phosphate activator present at AC10 | Potency, µM | hit rate 1.2% among 51,000; in the data active means potency below about 11 µM; inconclusive means mostly about 12 µM to 25 µM;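 the screen sought inhibitors and activators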;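 further: scaled between full activation by ribose 5 phosphate and full inhibition by luteolin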
ERK AVP inh: blocks ERK signaling stimulated by vasopressin | HEK293-V1b, vasopressin-stimulated pERK AlphaScreen | hit rate 0.99% among 72,000 | AID 995 | Potency, µM (top dose mostly 57.5 µM), for the others: at the highest dose activity, negative = inhibition, usual class: inhibitors; further: nearly all actives have a fitted effect of over 55% in size
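HEK293 cells stably expressing V1b receptor, preincubated 30 min at 37 °C with compound, then stimulated 5 min with 25 nM vasopressin. Phospho-ERK by AlphaScreen SureFire after 5 h RT; normalized to DMSO and vasopressin; AC50 by Hill fit.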
Luciferase inh: firefly luciferase inhibition; hit rate 2.2% among 72,000; Potency, µM (series often up to 57.1 µM), for inactives: top-dose activity change, negative = inhibition, actives largely listed as inhibitors; purified firefly luciferase, luminescence, 8 min; AID 411; further: nearly all actives have a fitted effect of over 40% in size
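Luminescence read-out after 8 min at room temperature; enzyme reaction used luciferin plus 10 uM ATP (linear range) in imidazole buffer pH 7.2 with KCl, MgCl2, Tween 20 and BSA. Each sample was run as a titration.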
DNA Pol III inh: blocks replication by bacterial DNA polymerase III holoenzyme | reconstituted DNA polymerase III holoenzyme replication, biochemical | Potency, µM (highest dose often 57.1 µM), without a hit: top-dose activity change, negative = inhibition | hit rate 0.25% among 71,000
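Reconstituted *E. coli* holoenzyme (0.35 nM Pol III, 1 nM beta, 154 nM SSB, 2 nM primase) was preincubated with compound for 15 min at RT. Synthesis on 1.4 nM ssM13Gori ran 35 min, then was stopped with PicoGreen/EDTA and read as dsDNA fluorescence.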
Tau fil binding: tau filament binding; recombinant tau filaments, thioflavin S fluorescence, 15 h; filaments grown with octadecylsulfate alongside compound; hit rate 2% among 71,000; Potency, µM (doses to about 57.1 µM), without a hit: at the top dose activity change, negative = inhibition; P10636; AID 596;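 further: actives lower thioflavin S fluorescence by blocking filaments or displacing dye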
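Recombinant tau protein (human, 1 uM final) plus 30 uM ODS in HEPES pH 7.4 with NaCl, DTT and thioflavine S. Compound present from the start; fluorescence at 510 nm after 15 h, 37 C.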
* hit, by the source's call; i = inactive; ? = inconclusive; . = no result given; [ ] = dose if it differs, or a comment. Most compounds without a hit are left out; they make up all but 6% or so of the library. Unless noted, the call rests on the fitted dose curve; in most records, active means well fitted curve in the direction sought with a large enough effect; inconclusive means small, poorly fitted or top-dose-only effect, or another doubt; inactive means no such curve, though single readings can be large; an effect the other way counts as inactive or inconclusive. Unless noted, on the % scale 0 is the no-effect control and ±100 the full control effect; potency means the concentration at half of the fitted maximal effect.

SMILES	15-hLO inh	Bst PK mod	ERK AVP inh	Luciferase inh	DNA Pol III inh	Tau fil binding
Cc1cc(C)nc(Nc2nc3ccccc3[nH]2)n1	2%	>57	5%	-3%	-3%	-14%
N=C(N)c1ccc(N)cc1	8%	.	-3%	0%	-4%	-4%
CCCNc1ncnc2c1cnn2-c1ccc(OC)cc1	.	?	.	7.9µM*	.	.
CC1CN(c2nc3ccccn3c(=O)c2/C=C(\C#N)S(=O)(=O)c2ccccc2)CC(C)O1 (configuration not stated)	-11%	>57	?	0%	-4%	20µM*
COc1ccc(Cn2c(C)nc3c(c2=O)c2nc4ccccc4nc2n3Cc2ccco2)cc1	-23%	>57	-12%	-1%	?	2.5µM*
CC(=O)Nc1ccc(-c2nc3ccc(Cl)cc3[nH]2)cc1	-3%[25.6 µM]	.	-26%	.	.	.
CN1CCN(c2ncc3nc(-c4ccccc4)c(=O)n(Cc4ccc(F)cc4)c3n2)CC1	-6%	.	-21%	1%[11.4 µM]	3%	70%
COCC(=O)N1CCC2(CC1)CCN(c1ncccn1)CC2	-2%	.	30%	1%[11.4 µM]	-11%	14%
O=S(=O)(O)c1ccc2c(N=Nc3c(O)ccc4ccccc34)cccc2c1	-14%[11.4 µM]	.	-16%[11.5 µM]	-7%[11.4 µM]	-11%[11.4 µM]	3.2µM*
CN(Cc1ccccc1)c1nc2c(c(=O)[nH]c(=O)n2C)n1Cc1ccccc1Cl	-17%	>57	16µM*	-1%	-7%	13%
CCOC(=O)N1CCN(c2nc3ccccc3nc2C(C#N)C(=O)NCCc2ccccc2)CC1 (configuration not stated)	-11%	>57	-19%	2%	3%	4µM*
NC(CSS(=O)(=O)O)=N[C@@H]1C[C@H]2CC[C@@H]1C2	8%[11.4 µM]	.	-1%[11.5 µM]	4%[11.4 µM]	-11%[11.4 µM]	2%[11.4 µM]
CN(C)CCCN1c2ccccc2Sc2cnccc21	24%[11.4 µM]	.	-4%[11.5 µM]	2%[11.4 µM]	-9%[11.4 µM]	-24%[11.4 µM]
CN1C=CC=C/C1=C(\C#N)c1nc2ccccc2[nH]1	-8%	>57	-13%	-25%	-9%	32µM*
Cc1cc(=O)n2[nH]c(-c3ccc(F)cc3)nc2n1	7%	i	3%	13µM*	-12%	0%
O=c1cc(-c2ccccc2)oc2ccccc12	-25%	.	-15%	.	-4%	-20%
COc1ccccc1CCn1c(=O)c(-c2ccc(Cl)cc2)nc2cncnc21	-12%	.	?	2%[11.4 µM]	12%	13µM*
C=C(C)C(O)C(CC/C=C(\C)C(=O)OCC)OC (configuration not stated)	2%[11.4 µM]	.	1%[11.5 µM]	.	.	.
COCCOC(=O)C(C#N)c1nc2ccccc2nc1N1CCCC1 (configuration not stated)	-9%	>57	?	4%	-1%	16µM*
Cc1ccc(S(=O)(=O)N2CCOCC2)cc1C(=O)Nc1nc(-c2cccnc2)cs1	-4%	8.6*	-22%	1%	-7%	17%
O=C(O)C=Cc1ccc(Cn2ccnc2)cc1	-53%[25.6 µM]	.	-2%	-1%	-6%	?
Cc1cc2c(c(=O)o1)[C@H](O)[C@H]1O[C@@H]1C2=O	?	.	0%[11.5 µM]	1%[11.4 µM]	.	.
O=C(Nc1ncc(Cc2ccccc2)s1)c1cccs1	6%	?	36%	10µM*	3%	11%
O=C(COC(=O)c1cnccn1)c1ccc2c(c1)CCCC2	4%	.	7%	20µM*	0%	-24%
O=C(CSc1ccc2nnc(-c3ccc(F)cc3)n2n1)N1CCOCC1	6%	.	.	1%	-1%	-20%
N#Cc1nc(-c2ccc(OCc3ccccc3)cc2)oc1N1CCC(C(N)=O)CC1	?	4.9*	-11%	2%	-3%	59%
N#CC1=C(N)Oc2n[nH]c(-c3cccs3)c2C1c1ccoc1 (configuration not stated)	10µM*	.	?	-3%	-15%	12%
C[C@H](O)[C@H](O)[C@@H](O)c1cnc2nc(N)[nH]c(=O)c2n1	.	.	.	0%[11.4 µM]	-2%	17%
O=C1CCCC=C1[C@H](CCc1ccccc1)OC(=O)c1ccc(Br)cc1	3%[11.4 µM]	.	-8%[11.5 µM]	-3%[11.4 µM]	.	.

Bioassay records: PubChem, National Center for Advancing Translational Sciences (NCATS)
